# PubChem BioAssay (NCI)
# Compounds without any hit were thinned out: in the full panel of roughly 83,000, 20% have a hit.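 How to read the values: 0–100, growth inhibition (40 = 60% inhibited); 0, no net growth; -100 to 0, cell death (-40 = 40% of starting cells died; -100 = all dead).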 A number with no mark means an inactive call. Activity calls are given as the source filed them.
# System: UO-31 renal
# Test: NCI-60 one-dose screen, 48 h (100 = growth as untreated, 0 = no growth, -100 = all killed)
# Details: 10 µM unless noted
# Experimental: Growth inhibition of the UO-31 human tumor cell line is measured as a screen for anti-cancer activity. Cells are grown in 96 well plates and exposed to the test compound for 48 hours. Compounds are tested at a single concentration, which is 10^-5 M for most compounds. The reported endpoint is percent growth (GI% or GIPRCNT), where numbers from 0 - 100% represent growth inhibition, and numbers from -100% - 0 represent cell death. For example, a value of 40 represents 60% growth inhibition. A value of 0 means no net growth occurred over the course of the experiment. A value of -40 indicates 40% of cells at the beginning of the experiment died by the end of the experiment. A value of -100 means all cells are dead at the end of the experiment.
# NCI-60 Human Tumor Cell Lines Screen was performed using the standard one-dose NCI protocol, which is described in more detail at https://dtp.cancer.gov/discovery_development/nci-60/default.htm.
# Compounds with GIPRCNT values below 10 were considered active. Activity score was based on GIPRCNT using the following formula: […]
# Score is 0 for GIPRCNT values of 100 or above, 50 for GIPRCNT values of 0, and 100 for GIPRCNT values of -100.
row,Structure (SMILES),growth
1,Ic1ccc(Nc2nc3nonc3nc2Nc2ccc(I)cc2)cc1,-0.338% (active)
2,COc1ccc(C2[C@@H](Cl)C(=O)N2c2cc(OC)c(OC)c(OC)c2)cc1Cl (stereo not given in full),45.3%
3,COC(=O)c1c(C)nc(C)c2c1C(=O)C=C(NCc1ccccc1)C2=O,74.2%
4,CCOC(=O)c1cnn(CC(C)O)c1NC(=O)NCc1cccc(F)c1 (stereo not given),91.7%
5,N#Cc1ccc(O)c(C2=NCC(c3ccc(-c4ccccc4)cc3)O2)c1 (stereo not given),1.37% (active)
6,O=C(Oc1ccc2c(c1)sc1nc(-c3ccccc3)[nH]c(=O)c12)C(F)(F)F,26.1%
7,C/C=C1/CN(CCCCC)CC[C@H]1C(=O)c1cc2ccccc2[nH]1,50.7%
8,COC12C=C/C(=C(/C(=O)OCCSc3ccnn3C)C(=O)CCCCCCCCC3(OC)C=C/C(=C(/C(=O)OCCSc4ccnn4C)C(=O)CCCCCCCC1)O3)O2,14.8%
9,COc1cc2c(cc1OCCCN1CCN(C(=S)SCCC(C#N)(c3ccccc3)c3ccccc3)CC1)N=C[C@@H]1CCCN1C2=O,4.62% (active)
10,CCOC(=O)c1cn2ncnc(Oc3ccc(NC(=O)NC4CC4)c(Cl)c3)c2c1C,65.3%
11,Nc1ccc(-c2ccncc2)cc1NC(=O)N1CCCC1,88.7%
12,Cc1cccc(-c2nc(C(C)C)sc2-c2ccnc(NCCCNS(=O)(=O)c3ccc(Cl)cc3)c2)c1,75.3%
13,C(=C(\C1=NCCN1)n1ccc2ccccc21)/c1ccccc1,62.4%
14,O=C(Nc1cccnc1Nc1ccccc1)c1cn(Cc2cccc(Oc3ccccc3)c2)nn1,51.8%
15,Cc1nc2sc(C(=O)Nc3cccc(Cl)c3C)c(N)c2cc1C(=O)/C=C/c1ccccc1,-60.1% (active)
16,O=c1oc2c(cc1-c1ccccc1)c(=O)[nH]c1ccccc12,96.6%
17,COC12C=C/C(=C(/C(=O)OCc3cncnc3)C(=O)CCCCCCCCC3(OC)C=C/C(=C(/C(=O)OCc4cncnc4)C(=O)CCCCCCCC1)O3)O2,-73.6% (active)
18,Cc1ccc(S(=O)(=O)N2CCCN(c3nc(-c4ccccc4)nc4nc(-c5ccccc5)oc34)CC2)cc1,76.8%
19,CC1(C)CC[C@]23CC[C@]4(C)[C@H](CC[C@@H]5[C@@]6(C)C/C(=C/O)C(=O)C(C)(C)[C@@H]6CC[C@]54C)[C@H]2[C@H]1OC3,85%
20,Cc1nc2sc(C(=O)Nc3ccccn3)c(N)c2cc1C(C)O (stereo not given),78.4%

row,Structure (SMILES),growth
1,CN(C)c1ccc(C(=S)c2ccc(N(C)C)cc2)cc1,59%
2,CCOC(=O)NC(=S)n1oc(=O)c2ccccc21,82.2%
3,CCN1C2CCC1/C(=C\c1ccccc1)C(=O)/C2=C/c1ccccc1,61.1%
4,Cc1nc(N/N=C/c2cn(-c3ccccc3)nc2-c2cc3ccccc3oc2=O)sc1N=Nc1ccccc1,70.7%
5,CN(C)c1ccc(/C=C2\C=C(c3nc4ccccc4s3)OC2=O)cc1,73.4%
6,COc1ccc(N/N=C/c2cn(-c3ccc(C(=O)O)cc3)nc2-c2cc3ccccc3oc2=O)cc1,22.8%
7,O=C1/C(=C/c2ccc(Cl)cc2)CN(C(=O)C(Cl)Cl)C/C1=C\c1ccc(Cl)cc1,-99.7% (active)
8,CCCCC#Cc1c(I)n(C2OC(CO[Si](C)(C)C(C)(C)C)C3OC(C)(C)OC32)c(=O)n(C(=O)c2ccccc2)c1=O (stereo not given),-49.4% (active)
9,COCCn1cc(-c2nc(-c3cn(CCOC)c4ncccc34)cs2)c2cc(F)ccc21,68.3%
10,Nc1[nH]nc2nc(-c3ccccc3)n3c4ccccc4nc3c12,83.2%
11,CCOC(=O)/C(=C(/C)NCC(C)C)c1cc(O)c(O)c2c(C)cc(=O)[nH]c12,59.3%
12,N[C@@H]1CCC[C@H]1NCCCCN1C(=O)c2cccc3cc([N+](=O)[O-])cc(c23)C1=O,61.9%
13,Clc1ccc(Nc2nnc(CNc3ccccc3)c3ccccc23)cc1,1.91% (active)
14,CN(C)CCC(=O)C1CC1,75.9%
15,O=C(NCCNC(c1ccccc1)C(NCCNC(=O)c1ccccc1)c1ccccc1)c1ccccc1 (stereo not given),80.3%
16,O=c1cc(CNc2cc(F)cc(F)c2)c2ccc(I)cc2[nH]1,39.7%
17,COc1cc(/C=C/C(=O)c2cc(OC)c(OC)c(OC)c2)ccc1Oc1nc2c(c(=O)n(C)c(=O)n2C)n1C,-92.1% (active)
18,C#CCOc1ccc2nc(CCl)c(Cl)c(Nc3cccc(C(F)(F)F)c3)c2c1,51.8%
19,Cc1nc([P+](c2ccccc2)(c2ccccc2)c2ccccc2)c(N2CCCCC2)o1,97%
20,COc1cccc(-c2cn3nc(-c4cn(C)c5ccccc45)sc3n2)c1,71.7%
